# Assay results as given in PubChem BioAssay (NCATS).
# Inconclusive results are not listed. Active and inactive are the calls of the source. The call rests on the fitted dose curve.
# Legend:
# [1] = qHTS drug screen for cell cycle checkpoint inhibitors in PARPi-resistant BRCA-mutant ovarian cancer cell lines. (AID 1963452); details: PEO1/OlaR viability, CellTiter-Glo luminescence, 96 h; for Z-AUC: stronger effect = lower value; further: potency means the concentration at half of the fitted maximal effect
# How it was run: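 PEO1, PEO4 and PEO1/OlaR ovarian cancer cells, 600 per well, exposed 96 h at 37C to a dilution series. Viability read by CellTiter-Glo luminescence, normalized to DMSO and empty wells; activity summarized as Z-AUC.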
# [2] = qHTS for identification of novel therapeutic agents for treatment of microphthalmiaassociated transcription factor (MiT) renal cell carcinoma (RCC) (AID 1963991); details: CellTiter-Glo, 48 h, stronger effect = lower value;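 further: curves scaled with 100% = DMSO viability and 0% = empty wells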
# How it was run: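 UOK109/UOK124/UOK145 (TFE3 fusions, three partners); 500 cells/well; MIPE v4.0, 1912 cpds, 11 conc.; 48 h, 37 C; CellTiter-Glo, 15 min RT; lum. Norm.: DMSO 100%, empty 0%.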
# [3] = measured here: PEO1 parental Z-AUC
compound,measurement,setting,value
O=c1c(O)c(-c2ccc(O)cc2)oc2cc(O)cc(O)c12,Z-AUC,[1],0.889 (inactive)
same,Z-AUC,[1]; [3],1.15
same,Z-AUC,[1]; measured here: PEO4 Z-AUC,1.73
CC(C)OC(=O)C(C)(C)Oc1ccc(C(=O)c2ccc(Cl)cc2)cc1,Z-AUC,[1],-0.547 (inactive)
same,Z-AUC,[1]; [3],-0.458
same,Z-AUC,[1]; measured here: PEO4 Z-AUC,0.0191
COCCOC(=O)C1=C(C)NC2=C(C(=O)CC(c3ccccc3OC)C2)C1c1cccc(O)c1 (stereo unspecified),Z-AUC,[1],-0.198 (inactive)
same,Z-AUC,[1]; [3],0.425
same,Z-AUC,[1]; measured here: PEO4 Z-AUC,0.517
O=C(Nc1cc(Cl)cc2c1[nH]c1cnccc12)c1cccnc1,Z-AUC,[1],0.696 (inactive)
same,Z-AUC,[1]; [3],0.253
same,Z-AUC,[1]; measured here: PEO4 Z-AUC,0.368
Nc1ncnc2ccccc12,Z-AUC,[1],-0.0198 (inactive)
same,Z-AUC,[1]; [3],0.844
same,Z-AUC,[1]; measured here: PEO4 Z-AUC,0.705
CN[C@@H](C)C(=O)N[C@H]1CN(C(=O)CC(C)C)CC[C@H]2CC[C@@H](C(=O)NC(c3ccccc3)c3ccccc3)N2C1=O,Z-AUC,[1],0.77 (inactive)
same,Z-AUC,[1]; [3],0.371
same,Z-AUC,[1]; measured here: PEO4 Z-AUC,-0.22
O=C(CCCCCCC(=O)Nc1ccccc1)NO,Z-AUC,[1],-0.11 (inactive)
same,Z-AUC,[1]; [3],-0.486
same,Z-AUC,[1]; measured here: PEO4 Z-AUC,-0.541
COc1ccc(-c2cc(=O)c3c(O)cc(O)cc3o2)cc1O,Z-AUC,[1],0.388 (inactive)
same,Z-AUC,[1]; [3],0.498
same,Z-AUC,[1]; measured here: PEO4 Z-AUC,0.413
CS(=O)(=O)N(Cc1ccco1)CC(O)Cn1c2ccccc2c2ccccc21 (stereo unspecified),Z-AUC,[1],1.06 (inactive)
same,Z-AUC,[1]; [3],0.549
same,Z-AUC,[1]; measured here: PEO4 Z-AUC,0.481
COc1ccc2c(Oc3ccc(NC(=O)c4c(C)n(CC(C)(C)O)n(-c5ccccc5)c4=O)cc3F)ccnc2c1,Z-AUC,[1],-0.152 (inactive)
same,Z-AUC,[1]; [3],0.199
same,Z-AUC,[1]; measured here: PEO4 Z-AUC,0.0396
COc1ncc(-c2ccc3nccc(-c4ccnnc4)c3c2)cc1NS(=O)(=O)c1ccc(F)cc1F,Potency,[1],0.174 µM (active)
CC#CCn1c(N2CCC[C@@H](N)C2)nc2c1c(=O)n(Cc1nc(C)c3ccccc3n1)c(=O)n2C,Z-AUC,[1],-0.285 (inactive)
same,Z-AUC,[1]; [3],0.131
same,Z-AUC,[1]; measured here: PEO4 Z-AUC,-0.262
C[C@H](NC(=O)c1sccc1OCc1ccc(Cl)cc1)c1ccccc1,Z-AUC,[1],0.368 (inactive)
same,Z-AUC,[1]; [3],-0.143
same,Z-AUC,[1]; measured here: PEO4 Z-AUC,-0.0391
O=C(NCc1ccccc1)c1csc(Nc2ccncn2)n1,Z-AUC,[1],-0.615 (inactive)
same,Z-AUC,[1]; [3],0.117
same,Z-AUC,[1]; measured here: PEO4 Z-AUC,0.922
CO[C@@H](C(=O)N1Cc2[nH]nc(NC(=O)c3ccc(N4CCN(C)CC4)cc3)c2C1)c1ccccc1,Z-AUC,[1],-0.0482 (inactive)
same,Z-AUC,[1]; [3],0.272
same,Z-AUC,[1]; measured here: PEO4 Z-AUC,-0.117
O=C(Nc1ccccc1-c1cn2c(CN3CCNCC3)csc2n1)c1cnc2ccccc2n1,Z-AUC,[1],0.244 (inactive)
same,Z-AUC,[1]; [3],0.118
same,Z-AUC,[1]; measured here: PEO4 Z-AUC,-0.298
Cc1cccc(Nc2nc(-c3ccncc3)cs2)c1,Z-AUC,[1],0.772 (inactive)
same,Z-AUC,[1]; [3],0.626
same,Z-AUC,[1]; measured here: PEO4 Z-AUC,0.437
CC(C)(C)NC(=O)Nc1cccc(Nc2ncc(F)c(NC(C)(C)CO)n2)c1,Z-AUC,[1],-0.707 (inactive)
same,Z-AUC,[1]; [3],-1.21
same,Z-AUC,[1]; measured here: PEO4 Z-AUC,-1.05
same,z-score,"[2]; TFE3-RCC UOK109 viability, measured here: UOK109 Z-AUC",1.09
same,z-score,"[2]; TFE3-RCC viability, measured here: UOK124 Z-AUC",-0.121
same,z-score,"[2]; TFE3-RCC viability, measured here: UOK145 Z-AUC",0.237
COc1cccc2c1CCCC2CCCN1CCN(C2CCCCC2)CC1 (stereo unspecified),Z-AUC,[1],0.972 (inactive)
same,Z-AUC,[1]; [3],0.889
same,Z-AUC,[1]; measured here: PEO4 Z-AUC,0.366
CC(C)=CC[C@@H](O)C1=CC(=O)c2c(O)ccc(O)c2C1=O,Z-AUC,[1],-0.228 (inactive)
same,Z-AUC,[1]; [3],-0.402
same,Z-AUC,[1]; measured here: PEO4 Z-AUC,-0.229
CN(C)Cc1cccc(N=C(c2ccccc2)c2c(O)[nH]c3cc(C(=O)N(C)C)ccc23)c1,Z-AUC,[1],-0.969 (inactive)
same,Z-AUC,[1]; [3],-0.73
same,Z-AUC,[1]; measured here: PEO4 Z-AUC,-1.01
Cc1ccc(Nc2cc(-c3cccc(N4C(=O)c5ccccc5C4=O)c3)ncn2)cc1NS(C)(=O)=O,Z-AUC,[1],-0.648 (inactive)
same,Z-AUC,[1]; [3],-0.644
same,Z-AUC,[1]; measured here: PEO4 Z-AUC,-0.365
CC1(C)CCC2=C(O1)c1ccccc1C(=O)C2=O,Z-AUC,[1],0.0983 (inactive)
same,Z-AUC,[1]; [3],-0.291
same,Z-AUC,[1]; measured here: PEO4 Z-AUC,0.134
C[C@H](NC(=O)C(=O)Nc1ccccc1C(C)(C)C)C(=O)N[C@@H](CC(=O)O)C(=O)COc1c(F)c(F)cc(F)c1F,Z-AUC,[1],0.426 (inactive)
same,Z-AUC,[1]; [3],0.799
same,Z-AUC,[1]; measured here: PEO4 Z-AUC,1.06
COc1cc2c(cc1OC)CN(CCc1ccc(NC(=O)c3cc(OC)c(OC)cc3NC(=O)c3cnc4ccccc4c3)cc1)CC2,Z-AUC,[1],0.969 (inactive)
same,Z-AUC,[1]; [3],1.41
same,Z-AUC,[1]; measured here: PEO4 Z-AUC,1.02
CCn1c(C(=O)N(C2CC2)C2CC2)cc2c3c(ncn3C)c(Nc3cc(C)n(C)n3)nc21,Z-AUC,[1],0.749 (inactive)
same,Z-AUC,[1]; [3],1.24
same,Z-AUC,[1]; measured here: PEO4 Z-AUC,1.3
COc1ccc(C2CC(c3ccccc3)=NN2c2ccc(S(N)(=O)=O)cc2)cc1 (stereo unspecified),Z-AUC,[1],-0.424 (inactive)
same,Z-AUC,[1]; [3],-0.864
same,Z-AUC,[1]; measured here: PEO4 Z-AUC,-0.548
O=C(Nc1cccc(Br)c1)c1cccc(S(=O)(=O)N2CCCCCC2)c1,Z-AUC,[1],-0.479 (inactive)
same,Z-AUC,[1]; [3],0.243
same,Z-AUC,[1]; measured here: PEO4 Z-AUC,-0.0385
CC1(C)CCC(CN2CCN(c3ccc(C(=O)NS(=O)(=O)c4ccc(NCC5CCOCC5)c([N+](=O)[O-])c4)c(Oc4cnc5[nH]ccc5c4)c3)CC2)=C(c2ccc(Cl)cc2)C1,Z-AUC,[1],0.0291 (inactive)
same,Z-AUC,[1]; [3],0.742
same,Z-AUC,[1]; measured here: PEO4 Z-AUC,0.833
O=c1cc(N2CCOCC2)oc2c(-c3cccc4c3sc3ccccc34)cccc12,Z-AUC,[1],0.27 (inactive)
same,Z-AUC,[1]; [3],0.135
same,Z-AUC,[1]; measured here: PEO4 Z-AUC,0.0636
NS(=O)(=O)c1ccc(NC2=CC(=O)c3ccccc3C2=O)cc1,Z-AUC,[1],-0.549 (inactive)
same,Z-AUC,[1]; [3],-0.888
same,Z-AUC,[1]; measured here: PEO4 Z-AUC,-0.629
CC/C(=C(\c1ccccc1)c1ccc(OCCN(C)C)cc1)c1ccccc1,Z-AUC,[1],-0.344 (inactive)
same,Z-AUC,[1]; [3],-0.716
same,Z-AUC,[1]; measured here: PEO4 Z-AUC,-0.672
O=c1cc(-c2ccccc2)oc2cc(O)c(O)c(O)c12,Z-AUC,[1],0.741 (inactive)
same,Z-AUC,[1]; [3],0.629
same,Z-AUC,[1]; measured here: PEO4 Z-AUC,0.577
COC(=O)[C@@H]1[C@H]2C[C@H]3c4[nH]c5ccccc5c4CCN3C[C@@H]2CC[C@@H]1O,Z-AUC,[1],0.808 (inactive)
same,Z-AUC,[1]; [3],0.498
same,Z-AUC,[1]; measured here: PEO4 Z-AUC,0.659
N[C@@]1(C(=O)O)CS(=O)(=O)[C@H]2[C@H](C(=O)O)[C@H]21,Z-AUC,[1],-0.18 (inactive)
same,Z-AUC,[1]; [3],0.223
same,Z-AUC,[1]; measured here: PEO4 Z-AUC,0.235
